Data taken from PubChem BioAssay (NCATS).
Records with an inconclusive call do not appear. Active and inactive are the calls of the source. Calls come from the whole dose curve; as a rule, active = well fitted inhibition curve with a large enough effect; inconclusive = small, poorly fitted or top-dose-only effect; inactive = flat fitted curve, though single readings scatter.

Legend:
Experiment in all cases: qHTS profiling for inhibitors of Plasmodium falciparum proliferation (AID 504749); note: nearly all actives have a fitted effect of over 60% in size
Conditions in all cases: P. falciparum in erythrocytes, SYBR Green DNA, 72 h; series mostly up to 28.7 µM
[1] = test system: AA1029
How it was run: (§1)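 Parasite proliferation within erythrocytes, 72 h exposure. Endpoint: SYBR Green I fluorescence after overnight lysis at room temperature. Controls: 0.29 uM artemisinin, DMSO.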

[2] = test system: AS120
How it was run: as §1

[3] = test system: ATS189
How it was run: as §1

[4] = test system: ATS95
How it was run: as §1

[5] = test system: C2A
How it was run: as §1

[6] = test system: CP185
How it was run: as §1

[7] = test system: CP191
How it was run: as §1

[8] = test system: CP192
How it was run: as §1

[9] = test system: CP194
How it was run: as §1

[10] = test system: CP201
How it was run: as §1

[11] = test system: CP211
How it was run: as §1

[12] = test system: CP215
How it was run: as §1

[13] = test system: CP217
How it was run: as §1

[14] = test system: CP237
How it was run: as §1

[15] = test system: CP238
How it was run: as §1

[16] = test system: CP247
How it was run: as §1

[17] = test system: CP250
How it was run: as §1

[18] = test system: CP252
How it was run: as §1

[19] = test system: CP256
How it was run: as §1

[20] = test system: CP203
How it was run: as §1

Measured: Potency
Potency is the fitted concentration of half-maximal effect.

CC(C)c1ncc([N+](=O)[O-])n1C
not listed: [20]
inactive: all other assays above

CCC(C)[C@@H](N)C(=O)O (some centres not stated)
not listed: [20]
inactive: all other assays above

CCCOc1cc(N)ccc1C(=O)OCCN(CC)CC
not listed: [11] | [16] | [19] | [20]
inactive: all other assays above

CC(C)C1=CC2=CC[C@@H]3[C@](C)(CCC[C@@]3(C)C(=O)O)[C@H]2CC1
not listed: [8] | [9] | [10] | [11] | [12] | [20]
inactive: all other assays above

O=P(O)(O)OC[C@H](O)CO
not listed: [12] | [20]
inactive: all other assays above

COc1ccccc1N1CCN(CCCC(=O)c2ccc(F)cc2)CC1
not listed: [7]
inactive: all other assays above

O.O.O.O.O.O.O.O=S(=O)([O-])[O-].[Co+2]
active: [1] 8.91 µM | [2] 5.01 µM | [3] 11.2 µM | [4] 5.01 µM | [5] 12.6 µM | [6] 12.6 µM | [7] 8.91 µM | [9] 7.57 µM | [10] 7.57 µM | [20] 6.75 µM | [11] 9.53 µM | [13] 11.2 µM | [15] 7.94 µM | [16] 11.2 µM | [17] 11.2 µM | [18] 11.2 µM | [19] 8.91 µM
